VP16 counter: VP16 counterscreen qHTS for inhibitors of ROR gamma transcriptional activity; Drosophila S2 Gal4-VP16 UAS-luciferase, luminescence, 20 h; Potency, µM (doses to about 53.6 µM), without a hit: at the highest dose activity, negative = inhibition, usual class: inhibitors; actives 3.5% (n = 310,000); AID 2546, 2010;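 also: Gal4-VP16 expression switched on by copper sulfate through the metallothionein promoter; potency is read from the fitted curve at half-maximal effect; nearly all actives have a fitted effect of over 50% in size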
Six1-Eya2 blk: qHTS Assay for Inhibitors of the Six1/Eya2 Interaction; AlphaScreen GST-Six1/His-Eya2 binding, biochemical; active compounds read low; activity change, % (test concentration not listed); actives 0.56% (n = 360,000); in the data active = activity change below about -65%; inconclusive = mostly about -30% to -63%
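Six1/Eya2 binding was read as AlphaScreen signal after compounds were pinned into GST-Six1 plus His-tagged Eya2 (5X stock 250/500 nM) in pH 8.0 Tris/NaCl/TCEP buffer, beads added, then incubated 1 h, 37 C, dark.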
RORg inh: qHTS for inhibitors of ROR gamma transcriptional activity | AID 2551, 2010 | Nuclear receptor ROR-gamma (Mus musculus), P51450 | Drosophila S2 Gal4-RORgamma UAS-luciferase reporter, 20 h | Potency, µM (doses to about 53.6 µM), for inactives: at the highest dose activity change, negative = inhibition, actives largely listed as inhibitors | actives 5.4% (n = 310,000); also: potency is read from the fitted curve at half-maximal effect; nearly all actives have a fitted effect of over 60% in size
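A Gal4/UAS one-hybrid system in insect cells: metallothionein-promoter Gal4–ROR gamma fusion plus Photinus luciferase reporter. Copper sulfate 700 uM final, 20 hr ambient incubation, luminescent detection after 10 min with reagent.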
CtBP-E1A inh: qHTS Assay for Inhibitors of the CtBP/E1A Interaction; actives 0.49% (n = 340,000); AID 651724, 2012; activity change, % (concentration not given with the values); AlphaScreen GST-E1A/His-CtBP binding, 1536-well; active compounds read low; in the data active = activity change below about -65%; inconclusive = mostly about -30% to -63%
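AlphaScreen with 125 nM GST-E1A and 125 nM His-CtBP (5X stocks) in Tris pH 8.0, 300 mM NaCl, BSA, Tween 20, TCEP. Compounds preincubated 2 h at 37 deg C, then glutathione donor/nickel acceptor beads added for 1 h at 37 deg C in dark.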
PKM2 act: qHTS Assay for Activators of Human Muscle isoform 2 Pyruvate Kinase. Potency, µM (doses to about 57.5 µM), inactives show at the highest dose activation, usual class: activators. Pyruvate kinase PKM (Homo sapiens), P14618. actives 0.34% (n = 260,000). purified PKM2, Kinase-Glo ATP luminescence, activation; response scale: 0% is enzyme alone, no compound. AID 1631, 2009; also: potency is read from the fitted curve at half-maximal effect; nearly all actives have a fitted effect of over 55% in size
Target sequence (P14618 whole entry, looked up, canonical isoform): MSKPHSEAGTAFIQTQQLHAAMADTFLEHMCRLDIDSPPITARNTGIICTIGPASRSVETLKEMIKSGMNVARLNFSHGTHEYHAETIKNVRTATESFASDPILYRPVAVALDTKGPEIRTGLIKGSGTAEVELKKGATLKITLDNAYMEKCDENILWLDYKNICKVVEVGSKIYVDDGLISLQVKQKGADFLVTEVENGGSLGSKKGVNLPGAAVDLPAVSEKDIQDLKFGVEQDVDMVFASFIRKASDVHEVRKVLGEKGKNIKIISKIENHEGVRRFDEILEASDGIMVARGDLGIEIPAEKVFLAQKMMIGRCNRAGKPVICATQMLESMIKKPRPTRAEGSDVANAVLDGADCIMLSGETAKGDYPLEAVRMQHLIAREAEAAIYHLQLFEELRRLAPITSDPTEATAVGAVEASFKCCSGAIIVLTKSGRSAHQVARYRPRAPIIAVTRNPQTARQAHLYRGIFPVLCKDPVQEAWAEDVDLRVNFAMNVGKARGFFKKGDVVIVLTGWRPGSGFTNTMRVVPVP
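ATP formation by purified human PK-M2, quantified via coupled luciferase luminescence after 1 h at room temperature with 0.1 mM ADP and 0.5 mM PEP final.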
Active calls of the source: *; ! = not active in a repeat; [ ] = another dose, or the depositor's remark. Compounds with a hit are over-represented: about 5.6% of the library has one in this group of screens. Unless noted, calls follow the shape of the dose curve; as a rule, active = well fitted curve in the direction sought with a large enough effect; inconclusive = small, poorly fitted or top-dose-only effect, or another doubt; inactive = no such curve, though single readings can be large; an effect the other way counts as inactive or inconclusive. % is scaled to controls: 0 for no effect and ±100 for the full control effect.

Screening CCCCCCCCn1sccc1=O returned VP16 counter 0.63µM*, Six1-Eya2 blk 23, RORg inh 0.45µM* and CtBP-E1A inh 1.
`O=C1NC(=O)C(=Cc2ccc(Sc3ccccc3)o2)C(=O)N1` gave VP16 counter inconclusive, Six1-Eya2 blk -3, RORg inh -20%, CtBP-E1A inh 6 and PKM2 act 20µM*.
`C[C@]12CC[C@H](O)C[C@H]1CC[C@@H]1[C@@H]2CC[C@]2(C)[C@@H](C3=CC(=O)OC3)CC[C@]12O` gave Six1-Eya2 blk 1 and CtBP-E1A inh 4.
Screening C=CC(=O)OCC(CO)(COC(=O)C=C)COC(=O)C=C returned VP16 counter 5.6µM* and RORg inh 4.5µM*.
`C/C(=N\NC(=O)c1ccccc1)c1c(O)n(C2CCCCC2)c(=O)[nH]c1=O` gave VP16 counter 20µM*, Six1-Eya2 blk -2 and RORg inh 10µM*.
`O=C(N/N=C/c1c(O)n(-c2ccccc2)c(=O)[nH]c1=O)c1ccncc1` gave VP16 counter -5%, Six1-Eya2 blk inconclusive, RORg inh -7%, CtBP-E1A inh -18 and PKM2 act 2%.
Cc1ccc(-c2cc(-c3ccc(C)cc3)[n+](-c3ccc(C(=O)O)cc3)c(-c3ccc(C)cc3)c2)cc1 was read as Six1-Eya2 blk -2 and CtBP-E1A inh 0.
O=C(N/N=C/c1c(O)n(CCC2=CCCCC2)c(=S)[nH]c1=O)c1ccccc1 was read as VP16 counter inconclusive, Six1-Eya2 blk -30, RORg inh 5µM*, CtBP-E1A inh -28 and PKM2 act 2%.
C[C@H]1O[C@@H](O[C@H]2[C@@H](O)C[C@H](O[C@H]3[C@@H](O)C[C@H](O[C@H]4CC[C@]5(C)C6CC[C@]7(C)[C@@H](C8=CC(=O)OC8)CC[C@]7(O)C6CC[C@@H]5C4)O[C@@H]3C)O[C@@H]2C)C[C@H](O)[C@@H]1O (some centres not stated) was read as VP16 counter -12% and RORg inh 2.5µM*.
CC(=O)CC(c1ccc(O)cc1)c1c(O)c2ccccc2oc1=O (configuration not stated) was read as VP16 counter 3% and RORg inh 0%.
Screening CCC#N returned VP16 counter 0% and RORg inh 20%.
COCCn1c(O)c(/C=N/NC(=O)CSC(=S)N2CCCC2)c(=O)[nH]c1=S was read as Six1-Eya2 blk inconclusive and CtBP-E1A inh -76*.
For c1ccc(N2CC[C@@]3(CCCNC3)C2)cc1 the results were VP16 counter 2% and RORg inh -2%.
Screening C[C@@H]1C[C@H](C)C[C@H](C)[C@@H](O)CC(=O)O[C@H]([C@H]2CCC[C@H]2C(=O)O)C/C=C/C=C(/C#N)[C@H](O)[C@@H](C)C1 returned VP16 counter inconclusive and RORg inh 0.028µM*.
For CCN1CCc2ccccc2C1 the results were VP16 counter -4%, Six1-Eya2 blk 5, RORg inh 0%, CtBP-E1A inh -10 and PKM2 act 1%.
Screening CC[C@]1(O)CC(O[C@@H]2CC(N(C)C)C(O)C(C)O2)c2c(cc3c(c2O)C(=O)c2c(O)ccc(O)c2C3=O)C1C(=O)OC (some centres not stated) returned VP16 counter 2.2µM* and RORg inh 1.1µM*.
For C[n+]1c2ccccc2nc2ccc(NCCO)cc21 the results were VP16 counter -15%, Six1-Eya2 blk -73*, RORg inh -34% and CtBP-E1A inh -70*.
`ClC(Br)Br` gave VP16 counter 2% and RORg inh 2%.
C[C@H](N)Cc1c[nH]c2ccc(OCc3cccs3)cc12 was read as VP16 counter 3% and RORg inh 0%.
Screening Cc1cc(S(=O)(=O)NC(C)C)ccc1OCC(=O)N1CCN(Cc2ccc3c(c2)OCO3)CC1 returned VP16 counter 7.9µM*, Six1-Eya2 blk -8, RORg inh -29%, CtBP-E1A inh -3 and PKM2 act -14%.
CCCCC/C=C\C/C=C\C/C=C\C/C=C\CCCC(=O)NCCc1ccc(O)c(O)c1 was read as VP16 counter -28% and RORg inh 11µM*!.
S=c1[nH]nc(-c2ccccc2)n1C1C=CCCC1 (configuration not stated) was read as VP16 counter 2.8µM*, Six1-Eya2 blk 5, RORg inh -127%, CtBP-E1A inh -9 and PKM2 act -1%.
`CCCCC(=O)N/N=C/c1c(O)n(CCc2ccc(OC)c(OC)c2)c(=O)[nH]c1=O` gave VP16 counter -1%, Six1-Eya2 blk 5, RORg inh -33%, CtBP-E1A inh -8 and PKM2 act -2%.
Screening CC(=NCc1cccnc1)c1c(O)n(C2CCCCC2)c(=O)[nH]c1=O returned VP16 counter -17%, Six1-Eya2 blk 3, RORg inh 6%, CtBP-E1A inh -15 and PKM2 act -10%.
Screening O=C(N/N=C/c1c(O)n(C2CC2)c(=S)[nH]c1=O)c1ccccc1O returned VP16 counter 7.1µM*, Six1-Eya2 blk -83*, RORg inh 5.6µM*, CtBP-E1A inh -85* and PKM2 act 1%.
O=Cc1ccc2c(c1)OCO2 was read as VP16 counter 6% and RORg inh 0%.
For CN(Cc1ccc(OC(F)F)cc1)Cc1nc2c(Br)cc(Br)cc2c(=O)[nH]1 the results were VP16 counter 13µM*, Six1-Eya2 blk 0, RORg inh 3.2µM*, CtBP-E1A inh 1 and PKM2 act 3%.
CCCCC/C=C\C/C=C\C/C=C\C/C=C\CCCC(=O)N(Cc1ccc(O)c(Cl)c1)Cc1ccc(O)c(Cl)c1 was read as VP16 counter 10% and RORg inh 3%.

Bioassay records deposited in PubChem BioAssay by National Center for Advancing Translational Sciences (NCATS).
